{
  "source": "PubChem BioAssay AID1159580",
  "about": "(chemical genetic matrix, 2015)",
  "assay": "chemical genetic growth profiling, strain panel (AID 1159580);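 note: tested at 20 µM; growth read once vehicle control cultures reached saturation at 30 °C; 1 = growth at the plate median or of vehicle wells; lower values mean less growth of the strain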",
  "settings": "growth OD",
  "note": "The whole screen tested about 5,500 compounds, of which about 2,000 (36%) were called active. Inconclusive results (about 18%) are left out. This is one part of the list. Values without a mark were called inactive. Cut-off read from the data, not from the text of the source: active = normalized growth mostly below about 0.91 (no sharp cut-off); inconclusive = no clear call, values can overlap the other calls; inactive = mostly above about 0.92.",
  "data": [
    {"smiles": "COC(=O)C(N)CS", "note": "(configuration not stated)", "values": [
      {"measurement": "normalized growth", "setting": "S. cerevisiae deletion strains, locus YJR075W, strain HOC1, stronger effect = lower value", "value": 0.977},
      {"measurement": "normalized growth", "setting": "S. cerevisiae deletion strains, locus YKL009W, strain mrt4, stronger effect = lower value", "value": 1.02},
      {"measurement": "normalized growth", "setting": "S. cerevisiae deletion strains, locus YKL068W, stronger effect = lower value", "value": 0.99},
      {"measurement": "normalized growth", "setting": "S. cerevisiae deletion strains, locus YKL085W, strain MDH1 (second series), stronger effect = lower value", "value": 0.992},
      {"measurement": "normalized growth", "setting": "S. cerevisiae deletion strains, locus YKL085W, strain MDH1, stronger effect = lower value", "value": 0.992},
      {"measurement": "normalized growth", "setting": "S. cerevisiae deletion strains, locus YKL160W, strain elf1, stronger effect = lower value", "value": 1.02},
      {"measurement": "normalized growth", "setting": "S. cerevisiae deletion strains, locus YKL190W, strain CNB1, stronger effect = lower value", "value": 0.998},
      {"measurement": "normalized growth", "setting": "S. cerevisiae deletion strains, locus YKR001C, strain vps1, stronger effect = lower value", "value": 0.924},
      {"measurement": "normalized growth", "setting": "S. cerevisiae deletion strains, locus YKR026C, strain gcn3, stronger effect = lower value", "value": 0.985},
      {"measurement": "normalized growth", "setting": "S. cerevisiae deletion strains, locus YKR091W, strain srl3, stronger effect = lower value", "value": 0.99},
      {"measurement": "normalized growth", "setting": "S. cerevisiae deletion strains, locus YLL001W, strain dnm1, stronger effect = lower value", "value": 0.948},
      {"measurement": "normalized growth", "setting": "S. cerevisiae deletion strains, locus YLL026W, stronger effect = lower value", "value": 0.978},
      {"measurement": "normalized growth", "setting": "S. cerevisiae deletion strains, locus YLL041C, strain sdh2, stronger effect = lower value", "value": 0.985},
      {"measurement": "normalized growth", "setting": "S. cerevisiae deletion strains, locus YLR027C, strain aat2, stronger effect = lower value", "value": 0.988},
      {"measurement": "normalized growth", "setting": "S. cerevisiae deletion strains, locus YLR039C, strain RIC1, stronger effect = lower value", "value": 0.897},
      {"measurement": "normalized growth", "setting": "S. cerevisiae deletion strains, locus YLR058C, strain SHM2, stronger effect = lower value", "value": 0.99},
      {"measurement": "normalized growth", "setting": "S. cerevisiae deletion strains, locus YLR102C, strain apc9, stronger effect = lower value", "value": 0.98},
      {"measurement": "normalized growth", "setting": "S. cerevisiae deletion strains, locus YLR113W, strain HOG1, stronger effect = lower value", "value": 0.972},
      {"measurement": "normalized growth", "setting": "S. cerevisiae deletion strains, locus YLR221C, strain rsa3, stronger effect = lower value", "value": 0.961},
      {"measurement": "normalized growth", "setting": "S. cerevisiae deletion strains, locus YLR258W, strain gsy2, stronger effect = lower value", "value": 1},
      {"measurement": "normalized growth", "setting": "S. cerevisiae deletion strains, locus YLR262C, strain YPT6 (second series), stronger effect = lower value", "value": 0.926},
      {"measurement": "normalized growth", "setting": "S. cerevisiae deletion strains, locus YLR262C, strain YPT6, stronger effect = lower value", "value": 0.943},
      {"measurement": "normalized growth", "setting": "S. cerevisiae deletion strains, locus YLR268W, strain sec22, stronger effect = lower value", "value": "0.871 (active)"},
      {"measurement": "normalized growth", "setting": "S. cerevisiae deletion strains, locus YLR320W, strain mms22, stronger effect = lower value", "value": 0.92},
      {"measurement": "normalized growth", "setting": "S. cerevisiae deletion strains, locus YLR330W, strain CHS5, stronger effect = lower value", "value": 0.993},
      {"measurement": "normalized growth", "setting": "S. cerevisiae deletion strains, locus YLR342W, strain FKS1 (second series), stronger effect = lower value", "value": 0.938},
      {"measurement": "normalized growth", "setting": "S. cerevisiae deletion strains, locus YLR342W, strain FKS1, stronger effect = lower value", "value": 0.984},
      {"measurement": "normalized growth", "setting": "S. cerevisiae deletion strains, locus YLR357W, strain rsc2, stronger effect = lower value", "value": 0.947},
      {"measurement": "normalized growth", "setting": "S. cerevisiae deletion strains, locus YLR370C, strain arc18, stronger effect = lower value", "value": 0.996},
      {"measurement": "normalized growth", "setting": "S. cerevisiae deletion strains, locus YLR371W, strain rom2, stronger effect = lower value", "value": 0.967},
      {"measurement": "normalized growth", "setting": "S. cerevisiae deletion strains, locus YLR384C, strain iki3, stronger effect = lower value", "value": 0.992},
      {"measurement": "normalized growth", "setting": "S. cerevisiae deletion strains, locus YLR418C, strain cdc73, stronger effect = lower value", "value": 0.888},
      {"measurement": "normalized growth", "setting": "S. cerevisiae deletion strains, locus YML016C, strain PPZ1, stronger effect = lower value", "value": 0.989},
      {"measurement": "normalized growth", "setting": "S. cerevisiae deletion strains, locus YML032C, strain rad52, stronger effect = lower value", "value": 0.962},
      {"measurement": "normalized growth", "setting": "S. cerevisiae deletion strains, locus YML120C, strain ndi1, stronger effect = lower value", "value": 0.949},
      {"measurement": "normalized growth", "setting": "S. cerevisiae deletion strains, locus YML124C, strain tub3, stronger effect = lower value", "value": 0.985},
      {"measurement": "normalized growth", "setting": "S. cerevisiae deletion strains, locus YMR058W, strain fet3, stronger effect = lower value", "value": 0.963},
      {"measurement": "normalized growth", "setting": "S. cerevisiae deletion strains, locus YMR078C, strain ctf18, stronger effect = lower value", "value": 0.968},
      {"measurement": "normalized growth", "setting": "S. cerevisiae deletion strains, locus YMR125W, strain sto1, stronger effect = lower value", "value": 1.01},
      {"measurement": "normalized growth", "setting": "S. cerevisiae deletion strains, locus YMR129W, stronger effect = lower value", "value": 1},
      {"measurement": "normalized growth", "setting": "S. cerevisiae deletion strains, locus YMR205C, strain PFK2, stronger effect = lower value", "value": 0.957},
      {"measurement": "normalized growth", "setting": "S. cerevisiae deletion strains, locus YMR223W, strain ubp8, stronger effect = lower value", "value": 0.965},
      {"measurement": "normalized growth", "setting": "S. cerevisiae deletion strains, locus YMR231W, strain pep5, stronger effect = lower value", "value": 0.981},
      {"measurement": "normalized growth", "setting": "S. cerevisiae deletion strains, locus YMR263W, strain SAP30, stronger effect = lower value", "value": 0.984},
      {"measurement": "normalized growth", "setting": "S. cerevisiae deletion strains, locus YMR307W, strain GAS1, stronger effect = lower value", "value": 1},
      {"measurement": "normalized growth", "setting": "S. cerevisiae deletion strains, locus YNL067W, strain RPL9B, stronger effect = lower value", "value": 0.968},
      {"measurement": "normalized growth", "setting": "S. cerevisiae deletion strains, locus YNL071W, strain lat1, stronger effect = lower value", "value": 0.968},
      {"measurement": "normalized growth", "setting": "S. cerevisiae deletion strains, locus YNL128W, strain TEP1, stronger effect = lower value", "value": 0.983},
      {"measurement": "normalized growth", "setting": "S. cerevisiae deletion strains, locus YNL153C, strain GIM3, stronger effect = lower value", "value": 0.991},
      {"measurement": "normalized growth", "setting": "S. cerevisiae deletion strains, locus YNL183C, strain NPR1, stronger effect = lower value", "value": 1},
      {"measurement": "normalized growth", "setting": "S. cerevisiae deletion strains, locus YNL209W, strain ssb2, stronger effect = lower value", "value": 1.01},
      {"measurement": "normalized growth", "setting": "S. cerevisiae deletion strains, locus YNL233W, strain BNI4, stronger effect = lower value", "value": 0.955},
      {"measurement": "normalized growth", "setting": "S. cerevisiae deletion strains, locus YNL248C, strain rpa49, stronger effect = lower value", "value": 0.984},
      {"measurement": "normalized growth", "setting": "S. cerevisiae deletion strains, locus YNL250W, strain rad50, stronger effect = lower value", "value": 0.98},
      {"measurement": "normalized growth", "setting": "S. cerevisiae deletion strains, locus YNL271C, strain bni1, stronger effect = lower value", "value": 0.98},
      {"measurement": "normalized growth", "setting": "S. cerevisiae deletion strains, locus YNL298W, strain CLA4, stronger effect = lower value", "value": 0.991},
      {"measurement": "normalized growth", "setting": "S. cerevisiae deletion strains, locus YNL307C, strain MCK1, stronger effect = lower value", "value": "0.797 (active)"},
      {"measurement": "normalized growth", "setting": "S. cerevisiae deletion strains, locus YNL322C, strain KRE1 (second series), stronger effect = lower value", "value": 1},
      {"measurement": "normalized growth", "setting": "S. cerevisiae deletion strains, locus YNL322C, strain KRE1, stronger effect = lower value", "value": 1},
      {"measurement": "normalized growth", "setting": "S. cerevisiae deletion strains, locus YNR049C, strain mso1, stronger effect = lower value", "value": 0.986},
      {"measurement": "normalized growth", "setting": "S. cerevisiae deletion strains, locus YNR052C, strain pop2, stronger effect = lower value", "value": 0.973},
      {"measurement": "normalized growth", "setting": "S. cerevisiae deletion strains, locus YOL006C, strain TOP1, stronger effect = lower value", "value": 0.896},
      {"measurement": "normalized growth", "setting": "S. cerevisiae deletion strains, locus YOL012C, strain htz1", "value": 1.21},
      {"measurement": "normalized growth", "setting": "S. cerevisiae deletion strains, locus YOL147C, strain pex11, stronger effect = lower value", "value": 0.984},
      {"measurement": "normalized growth", "setting": "S. cerevisiae deletion strains, locus YOR001W, strain rrp6, stronger effect = lower value", "value": 0.929},
      {"measurement": "normalized growth", "setting": "S. cerevisiae deletion strains, locus YOR061W, strain CKA2, stronger effect = lower value", "value": 0.989},
      {"measurement": "normalized growth", "setting": "S. cerevisiae deletion strains, locus YOR069W, strain VPS5, stronger effect = lower value", "value": 0.991},
      {"measurement": "normalized growth", "setting": "S. cerevisiae deletion strains, locus YOR070C, strain gyp1, stronger effect = lower value", "value": 0.999},
      {"measurement": "normalized growth", "setting": "S. cerevisiae deletion strains, locus YOR080W, strain dia2, stronger effect = lower value", "value": 0.979},
      {"measurement": "normalized growth", "setting": "S. cerevisiae deletion strains, locus YOR083W, strain WHI5, stronger effect = lower value", "value": 0.988},
      {"measurement": "normalized growth", "setting": "S. cerevisiae deletion strains, locus YOR106W, strain vam3, stronger effect = lower value", "value": 0.949},
      {"measurement": "normalized growth", "setting": "S. cerevisiae deletion strains, locus YOR136W, strain idh2, stronger effect = lower value", "value": 0.978},
      {"measurement": "normalized growth", "setting": "S. cerevisiae deletion strains, locus YOR144C, strain elg1, stronger effect = lower value", "value": 0.979},
      {"measurement": "normalized growth", "setting": "S. cerevisiae deletion strains, locus YOR184W, strain ser1, stronger effect = lower value", "value": 0.911},
      {"measurement": "normalized growth", "setting": "S. cerevisiae deletion strains, locus YOR231W, strain MKK1, stronger effect = lower value", "value": 1},
      {"measurement": "normalized growth", "setting": "S. cerevisiae deletion strains, locus YOR265W, strain rbl2, stronger effect = lower value", "value": 0.992},
      {"measurement": "normalized growth", "setting": "S. cerevisiae deletion strains, locus YOR270C, strain vph1, stronger effect = lower value", "value": 0.805},
      {"measurement": "normalized growth", "setting": "S. cerevisiae deletion strains, locus YOR290C, strain snf2, stronger effect = lower value", "value": 1.02},
      {"measurement": "normalized growth", "setting": "S. cerevisiae deletion strains, locus YOR316C, strain cot1, stronger effect = lower value", "value": 0.987},
      {"measurement": "normalized growth", "setting": "S. cerevisiae deletion strains, locus YPL051W, strain arl3, stronger effect = lower value", "value": 1.01},
      {"measurement": "normalized growth", "setting": "S. cerevisiae deletion strains, locus YPL055C, strain LGE1, stronger effect = lower value", "value": 0.993},
      {"measurement": "normalized growth", "setting": "S. cerevisiae deletion strains, locus YPL078C, strain atp4, stronger effect = lower value", "value": 1.01},
      {"measurement": "normalized growth", "setting": "S. cerevisiae deletion strains, locus YPL106C, strain sse1, stronger effect = lower value", "value": 1.03},
      {"measurement": "normalized growth", "setting": "S. cerevisiae deletion strains, locus YPL240C, strain hsp82, stronger effect = lower value", "value": 0.987},
      {"measurement": "normalized growth", "setting": "S. cerevisiae deletion strains, locus YPL241C, strain CIN2, stronger effect = lower value", "value": 0.996},
      {"measurement": "normalized growth", "setting": "S. cerevisiae deletion strains, locus YPL256C, strain CLN2, stronger effect = lower value", "value": 1.05},
      {"measurement": "normalized growth", "setting": "S. cerevisiae deletion strains, locus YPR119W, strain clb2, stronger effect = lower value", "value": 0.977},
      {"measurement": "normalized growth", "setting": "S. cerevisiae deletion strains, locus YPR141C, strain kar3, stronger effect = lower value", "value": 0.979},
      {"measurement": "normalized growth", "setting": "S. cerevisiae deletion strains, locus YPR163C, strain tif3, stronger effect = lower value", "value": "0.887 (active)"},
      {"measurement": "normalized growth", "setting": "S. cerevisiae deletion strains, locus YPR167C, strain met16, stronger effect = lower value", "value": 0.98},
      {"measurement": "normalized growth", "setting": "S. cerevisiae deletion strains, strain wtn01, stronger effect = lower value", "value": 0.967},
      {"measurement": "normalized growth", "setting": "S. cerevisiae strains, strain wild type, stronger effect = lower value", "value": 0.983}
    ]}
  ]
}
